ChEMBL document CHEMBL3988442, “University of Dundee, Small-Polar-MMV Screening Library” (2021)

What was measured:
[1] = molecular target: T1, Aspartate--tRNA(Asp/Asn) ligase (Mycobacterium tuberculosis (strain ATCC 25618 / H37Rv)) (UniProt P9WFW3); test: Assay for Asp RNA synthetase-1 from Mycobacterium tuberculosis; format: functional; parameters: scale not given: direction of the effect not stated beside the values; details: 30 µM; note: in the data most compounds retested in dose-response had high values
T1 sequence (whole entry): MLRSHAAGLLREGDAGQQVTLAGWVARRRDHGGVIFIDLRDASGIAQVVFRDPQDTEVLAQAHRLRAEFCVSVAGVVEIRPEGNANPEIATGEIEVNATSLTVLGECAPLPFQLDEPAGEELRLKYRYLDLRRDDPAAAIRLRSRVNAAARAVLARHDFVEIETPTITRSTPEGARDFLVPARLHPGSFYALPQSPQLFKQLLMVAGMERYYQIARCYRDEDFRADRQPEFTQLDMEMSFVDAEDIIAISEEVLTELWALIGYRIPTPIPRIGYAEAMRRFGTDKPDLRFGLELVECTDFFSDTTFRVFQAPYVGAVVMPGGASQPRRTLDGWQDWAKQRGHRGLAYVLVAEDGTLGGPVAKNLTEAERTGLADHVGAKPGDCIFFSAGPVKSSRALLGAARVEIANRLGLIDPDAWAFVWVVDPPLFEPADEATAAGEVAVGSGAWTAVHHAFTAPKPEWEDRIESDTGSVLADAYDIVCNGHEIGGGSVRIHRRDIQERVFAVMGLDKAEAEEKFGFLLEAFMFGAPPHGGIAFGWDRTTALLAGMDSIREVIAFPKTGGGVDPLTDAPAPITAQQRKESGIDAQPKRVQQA

[2] = molecular target: Shiga toxin 2 (Escherichia coli O157:H7) (UniProt P09385+P09386); test: E. coli 0.157:H7 Shiga Toxin SOP - stx2 screening assay; format: functional; parameters: scale not given: direction of the effect not stated beside the values; details: 30 µM

Structure (SMILES)	Percent Effect [1] [%]	Percent Effect [2] [%]
Cc1nn2cccnc2c1C(=O)N1CCCC(n2ccnc2)C1 (stereo not given)	6.28	-29.8
COc1c(CNC2CCN(c3ncccn3)CC2)c(C(C)C)nn1C	-2.81	30.1
Cc1n[nH]c(C2CN(C(=O)c3ccnc(C4CC4)n3)CCO2)n1 (stereo not given)	1.3	28.6
CN(Cc1ccc(F)cc1)CC1(O)CCN(C(=O)c2ccccc2)C1 (stereo not given)	3.23	-6.1
CC(C)(C)n1ncc2c1NC(=O)CC2c1ccccc1 (stereo not given)	-5	22
CN(C)c1cc(C(=O)NCCc2nnc(-c3ccco3)[nH]2)ccn1	-1.56	-46.4
CN(C)CC(=O)N1CCC2(CC(=O)N(c3cccc(C#N)c3)C2)C1 (stereo not given)	7.58	1.05
Cc1nc(C)n(C2CCCN(C(=O)c3sccc3C3CC3)C2)n1 (stereo not given)	-3.11	10.4
Cc1cccc(-c2nc(C)nn2CC(=O)N(C)C2CC2)c1	-4.28	6.5
COc1ccc(OC)c(C(O)CN2CC(n3cccn3)C2)c1 (stereo not given)	-0.9	21.2
Cc1nc2cc(C(=O)N3CCCC(n4cncn4)C3)ccc2n1C (stereo not given)	-8.92	-28.5
O=C(Cn1nc(-c2ccc(F)cc2)oc1=O)NCc1ccc(F)cc1	-2.48	32.8
Cc1noc(C2CCN(C(=O)c3ccc(N(C)C)nc3)CC2)n1	-4.17	-12.5
CC(CC#N)NC(=O)c1cc(Br)c2c(c1)OCCO2 (stereo not given)	-8.16	-5.44
CC(NC(=O)NCCCn1ccnc1)c1ccc2c(c1)CCC(=O)N2 (stereo not given)	-3.85	-22.9
CCNC(=O)N1CCN(Cc2nc3ccccc3[nH]2)[C@@H]2CS(=O)(=O)C[C@@H]21	2.89	-6.12
COc1ccccc1-c1noc(CN2CCCC2Cn2cccn2)n1 (stereo not given)	-7.54	21.6
Cn1nc(CNC(=O)C2CC2)cc1C1CC1	-2.99	-14.8
Cc1nn(C)c(N(C)C)c1CNCCNS(C)(=O)=O	-4.66	17.7
CC(C)N(Cc1nc2c(cnn2C)c(=O)[nH]1)c1ccccc1	-2.77	3.48
Cc1ccc(C2(CN3CCCC3)CCNCC2)nc1	-4.12	-12
Cc1ccc(NC(=O)C2CSCN2C(=O)c2cc[nH]n2)c(C)c1 (stereo not given)	-3.15	12
Cc1cccc(CN(C)Cc2nc3c(cnn3C)c(=O)[nH]2)c1	3.62	35.9
CCOC(=O)N1CCN(C(=O)c2sc(-c3ccc(F)cc3)nc2C)CC1	-0.364	8.24
O=C(CCc1cc2n(n1)CCCN(C(=O)c1cccnc1)C2)NC1CC1	-2.01	-9.98

Structure (SMILES)	Percent Effect [1] [%]	Percent Effect [2] [%]
O=C(Cc1ccc2c(c1)CCO2)N1CCCCC1Cn1cccn1 (stereo not given)	-2.75	-6.84
CCS(=O)(=O)N1CCC[C@]2(C(=O)N(C)C)CN(c3ccccn3)C[C@@H]2C1	0.903	-10.3
CCN(CC)CC1CN(CCc2ccccc2)Cc2nccn2C1 (stereo not given)	-4.79	4.72
Cn1cc(CN2CCn3cc(CNC(=O)C4CCC4)nc3C2)cn1	1.34	-6.29
CNc1nc(CNC(=O)Nc2cccc(F)c2C)cs1	-2.59	17.1
CS(=O)(=O)c1ccc(CNCC2CCN(CCO)CC2)cc1	9.49	-31.9
CC(=O)N1CCN(c2ccc3ccc(C(=O)NC4CCCC4)cn23)CC1	-0.91	-45
O=C(c1ccc[nH]1)N1CCC(c2nccn2Cc2ccncc2)CC1	5.61	-10.8
CCOc1ccc(C(C)NC(=O)N2CCC(C(N)=O)CC2)cc1OC (stereo not given)	-0.725	10.2
Cc1occc1C(=O)N1CCO[C@H]2[C@@H](Oc3ccccn3)CC[C@@H]21	-0.28	-16.2
Cc1cc(CN(C)C(=O)NC2CCS(=O)(=O)C2)no1 (stereo not given)	-1.18	14.9
O=C(CCc1nccs1)N1CCN(c2ccccc2F)CC1	-6.57	-11.9
Cc1cc(C)n(CC2CCCN2CCc2ccncc2)n1 (stereo not given)	-1.26	-7.41
NC(=O)C1CCN(C(=O)CCn2ccc3cc(Br)ccc32)CC1	0.306	12.4
Cc1nn(CC(C)C)c(N(C)C)c1CNCc1cccc2c1OCO2	1.9	20.6
Cc1csc(N2CCN(CCc3ccccn3)CC2C)n1 (stereo not given)	-6.27	-7.75
CC(C)C(Sc1nnnn1C1CC1)C(=O)NCc1cccnc1 (stereo not given)	-3.1	-4.91
O=C(N1CCCC1)N1CCO[C@H]2[C@@H](Oc3ccccn3)CC[C@@H]21	-4.07	-9.25
O=C(CCc1cccc(F)c1F)N1CCN(Cc2ccco2)CC1	0.502	-2.83
CN1CC(=O)N(c2cccc(F)c2)CC12CCN(S(C)(=O)=O)C2 (stereo not given)	-0.565	8.46
COc1ccc(C2CCCN2C(=O)CCNc2ncccn2)cc1 (stereo not given)	5.17	-17
CN1C[C@H]2CCN(C(=O)NC3CCCC3)CC[C@H]2S1(=O)=O	2.12	-19.5
O=C(CCC1CCN(Cc2ncc[nH]2)CC1)Nc1ccccc1Cl	0.166	-7.7
Cn1cc(CN2CC[C@@H]3O[C@H](C(=O)N4CCOCC4)C[C@@H]32)cn1	0.521	-23.7
O=C(CNCCn1cccn1)NCC1(c2ccccc2)CC1	1.09	13.4

Structure (SMILES)	Percent Effect [1] [%]	Percent Effect [2] [%]
CC(C)(C)N1CCCN(C(=O)c2csc(S(N)(=O)=O)c2)CC1	-2.95	-17.3
Cc1n[nH]c(=O)c2c(NC(=O)CN3CCCC(C(F)(F)F)C3)oc(C)c12 (stereo not given)	-2.66	-52.6
Cc1occc1C(=O)N1CCC[C@]2(C[C@@H](OCc3ccncc3)CO2)C1	6.93	-29.1
Cc1cnn(CC2CCCN2Cc2nnsc2Cl)c1 (stereo not given)	-2.88	9.02
CC(CN1CCN(C)CC1)NC(=O)c1cc(Cl)c2c(c1)OCO2 (stereo not given)	3.29	-0.562
O=C1CC(c2ccccc2)C2(CCN(Cc3ccccn3)CC2)N1 (stereo not given)	2.57	-17.4
Cc1cc(CN2CCCC2c2c(C)nn(C)c2Cl)no1 (stereo not given)	-1.57	8.59
CCCc1cc(C(=O)N(C)Cc2cccc3ncccc23)n(C)n1	-1.28	-12.5
C[S+]([O-])c1nncn1CC(=O)c1cccc(Cl)c1 (stereo not given)	-0.917	-33.8
CC(CNC(=O)c1ccc(F)cc1Cl)N1CCCC1 (stereo not given)	0.39	-4.69
Cn1cc(CN2CCCC3(CCN(c4nncs4)C3)C2)cn1 (stereo not given)	6.31	-11.3
Cc1nc(CN2CCN(C(=O)c3sccc3C3CC3)CC2)cs1	-4.27	13.6
COc1ccc(OC)c(Sc2ncccc2C(=O)N(C)CCC#N)c1	-6.44	13.3
CC(C)c1ccsc1C(=O)N1CCCN(Cc2cscn2)CC1	6.6	14.7
Cc1cc(NC(=O)NCc2ccccn2)n(C)n1	3.94	-40.7
Cc1nc(CN2C(=O)C[C@H]3[C@H]2CCN3C2CCOCC2)cs1	-3.97	9.23
CCN1C[C@@H]2[C@@H](OC)CCN(S(=O)(=O)c3ccccc3)[C@@H]2C1	-4.66	-20.4
OC(COCc1ccc(Cl)cc1)CN1CCC(c2ccn[nH]2)CC1 (stereo not given)	-1.57	-33
Cc1noc(NC(=O)c2ccc(Br)s2)n1	2.08	49.8
Cc1cccc(-c2nc(CN(Cc3cccs3)CC3CCCO3)no2)c1 (stereo not given)	-0.626	-5.45
O=C1N(c2ccc(Br)cc2)Cc2nc(=O)[nH]n21	-4.79	-34.3
CC(C)c1nn(C)c(N(C)C)c1CNCc1ccccc1CN(C)C	-0.745	23.7
O=C(NC1CCC1)[C@@H]1C[C@@H]2CCN(Cc3cccs3)C[C@@H]2O1	-2.46	-16.7
Cc1cc(C(=O)N2CCCC2c2nnc3n2CCCCC3)no1 (stereo not given)	-2.81	-2.64
Cc1nn(C)c(N(C)C)c1CNCc1ccc(OCC(N)=O)cc1	-6.72	-11.7

Structure (SMILES)	Percent Effect [1] [%]	Percent Effect [2] [%]
Cc1cccc(C)c1OCCC(=O)N1CCC(c2nncn2C)CC1	-2.43	-9.22
Cc1nc2ccccc2nc1CN1CCCC1Cn1cncn1 (stereo not given)	-6.08	7.83
COC[C@@]12CC[C@@H](N3CCOCC3)C[C@H]1CCN(c1ncccc1Cl)C2	-2.31	23
Cc1nc(CN2CCCC2c2ccsc2)nc2ccccc12 (stereo not given)	-2.75	-26.3
Cn1cc(-c2csc(N3CCOCC3)n2)cn1	2.54	-13
CC(CCc1ccco1)NC(=O)Nc1cc(C(F)(F)F)c[nH]c1=O (stereo not given)	0.141	36.5
COC[C@@]12CCO[C@@H]1CCN(Cc1ccccc1F)C2	0.843	-24.5
CC(=O)Nc1nc(CN2CCOC(Cn3cc(C)cn3)C2)cs1 (stereo not given)	-1.93	16.6
CCn1ccnc1CN1CCC(N(C)Cc2ncc(C)o2)C1 (stereo not given)	-4.45	-39.6
O=C(CCNC(=O)c1ccoc1)Nc1c(F)cccc1F	4.76	-4.74
O=C(c1ccnnc1)N1CCC2(CC1)CC(N1CCOCC1)C2	2.89	-0.921
CN1C(=O)CC(c2cnn(C)c2)C12CCN(C(=O)C1CC=CC1)CC2 (stereo not given)	-2.73	-0.198
O=C(COC[C@H]1CC[C@H]2[C@H](CCN2c2ncccn2)O1)N1CCCC1	-2.51	-24.1
c1ccc2cc(OCCN3CCOC(Cn4cncn4)C3)ccc2c1 (stereo not given)	-2.92	-29.2
c1ccc(-c2cnc(CN3CCCC3Cn3cncn3)o2)cc1 (stereo not given)	-6.65	8.27
CC(C)OCCCN1CCCC(c2nc3ccccc3n2C(C)C)C1 (stereo not given)	6.04	-18.5
O=C1CC(c2ccncc2)c2c(c(C(=O)O)cn2-c2ccc(F)cc2)N1 (stereo not given)	2.32	-17.3
Cc1nn(C)c2c(N3CCN(C(=O)NC4CCCCC4)CC3)ncnc12	-5.2	-44.8
CCc1n[nH]c(C2CN(CC(=O)NCCc3ccsc3)CCO2)n1 (stereo not given)	-5.2	-20.2
Cc1noc(C2CCN(C(=O)CCNS(C)(=O)=O)CC2)n1	-0.989	-13.5
CC(=O)N1CCCC1c1cc(N2CCN(C3CCCC3)CC2)cc(C)n1 (stereo not given)	-4.16	5
Cc1nc(CN(Cc2ccccc2)C2CCS(=O)(=O)C2)oc1C (stereo not given)	-0.478	24.1
CN(Cc1nnc(C2CC2)n1C)C1CCN(Cc2ccon2)C1 (stereo not given)	12.3	14.2
CCc1nccn1C1CCCN(C(=O)c2cnn3ccc(C)nc23)C1 (stereo not given)	0.632	11.2
O=C(C(CNCc1ccsc1)c1ccccc1)N1CCOCC1 (stereo not given)	4.13	-22.6
